Shown is part of a subset that was picked to be rich in hits.
Mac1 fbg inh: inhibitors of CD11b/CD18 adhesion to fibrinogen, primary screen, K562 cells, luminescence. Integrin beta-2 (Homo sapiens) + Integrin alpha-M (Homo sapiens), P05107+P11215. ATPlite luminescence; Mn2+ added to activate the integrin. inhibition, % at 10 µM. 0.54% of 93,000 active. AID 1497, 2009;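 active = primary inhibition of 50% or more at 10 µM, then 40% or more on retest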
CD11b adhes enh: enhancers of CD11b/CD18 adhesion to fibrinogen, primary screen, K562 cells, luminescence | Integrin beta-2 (Homo sapiens) + Integrin alpha-M (Homo sapiens), P05107+P11215 | ATPlite luminescence | activation, % at 10 µM | 0.07% of 93,000 active;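 active = 10 µM primary screen giving 50% or more activity, confirmed by 40% or more on retest at that dose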
Cav32 inh: Cav3.2 calcium influx blockers – cell-based, Fluo-4 calcium fluorescence, FDSS, MLSMR library, primary screen; Voltage-dependent T-type calcium channel subunit alpha-1H (Homo sapiens), O95180; Cav3.2-expressing cells; active compounds read low; B-score at 10 µM; 4% of 100,000 active;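 active = single-dose well whose peak fluorescence ratio is a statistical outlier from its plate by either plate-standardised score or position-corrected B-score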
E coli WT exp: growth inhibitors of wild-type E. coli, primary screen, strain BW25113, expanded library, OD600 | OD600 absorbance | growth inhibition, % at 100 µM | 0.15% of 98,000 active;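 active = growth inhibition above about 50% at one test dose, limit read from the data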;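 note: growth measured after 20 h incubation at 37 °C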
The depositor's hits bear a star; x = not tested or not shown.

SMILES	Mac1 fbg inh	CD11b adhes enh	Cav32 inh	E coli WT exp
CCOC(=O)/C(=C\c1cccnc1)C(=O)c1cc(C(C)=O)c(Nc2ccccc2)s1	37.5	-3.3	4.14*	0.0
COC(=O)c1c(-c2ccc(C)cc2)csc1NC(=O)Cc1ccc(OC)c(OC)c1	54.4*	-3.6	x	-2.0
CSc1ncc(CNc2cc([N+](=O)[O-])ccc2C)c(N)n1	x	x	-0.493	x
CCOC(=O)C(CC)Sc1nnc(COc2ccc(C)cc2)n1-c1ccccc1 (centres undefined)	x	x	-7.35*	x
COC(=O)c1cc(=O)n(CCc2ccccc2F)c(=Nc2ccc(F)c(Cl)c2)s1	-17.4	0.9	-3.54*	-18.0
O=C(Nc1ccccc1C(F)(F)F)c1ccc(CN2CCC(Cc3ccccc3)CC2)cc1	x	x	-7.71*	-3.0
O=C(CSc1nnnn1C1CC2CCC1C2)Nc1ccnc2ccccc12 (centres undefined)	100.4*	-13.1	x	3.0
CCCNC(=O)c1onc(CSc2ccc(Cl)cc2)c1C(=O)NCCC(C)C	x	x	-3.13	x
CC(C)(C)c1ccc(OCC(=O)NC2CCS(=O)(=O)C2)cc1 (centres undefined)	-6.5	2.4	0.367	-10.0
O=c1c2ccccc2nc(-c2ccc(Cl)c(Cl)c2)n1O	-34.6	-5.6	-4.26*	3.0
COC(=O)[C@H]1C[C@H]1[C@@H](NC(=O)c1ccc[nH]1)c1ccccc1	x	x	-0.853	x
O=C(NC(=S)N1CCCCC1)C12CC3CC(CC(C3)C1)C2	1.2	-2.1	0.692	3.0
CCCCC(=O)Nc1ccc(F)c(Cl)c1	2.5	-1.8	0.0354	15.0
O=C(Nc1ccccc1)C1=C[C@H](C2CC2)C[C@H](OCCCCO)O1	x	x	1.35	x
Cc1ccc(-n2c(C)cc(/C=N/NC(=O)CN(c3ccc(C)cc3C)S(C)(=O)=O)c2C)cc1	-6.0	3.5	-8.44*	2.0
O=C(NC1CCCCC1)c1ccc2c(c1)S(=O)(=O)c1ccccc1C2=O	x	x	-1.32	x
O=C(CN1C2CCCC1CC(NC(=O)c1ccco1)C2)Nc1ccccc1 (centres undefined)	x	x	1.97	-6.0
Cc1cccc(C(=O)N2CCN(c3ccc(C(F)(F)F)cn3)CC2)c1C	12.0	-5.0	-4.71*	8.0
Cn1cccc1/C=C1\CC(C(C)(C)C)C/C(=C\c2cccn2C)C1=O (centres undefined)	2.8	-0.1	-9.06*	-18.0
Cc1ccc(CN=Cc2[nH]c3ccc(Br)c(Cl)c3c2O)cc1	0.4	14.5	-3.06*	-3.0
Cc1occc1-c1nnc(SCC(=O)Nc2ccccc2)n1C(C)c1ccccc1 (centres undefined)	-15.6	-1.8	-4.27*	-1.0
Cc1ccccc1N/C(SCc1ccc(Cl)cc1)=C(/C#N)C(=O)NCc1ccco1	14.5	-4.6	-5.48*	-26.0
CC(=O)Nc1ccc(S(=O)(=O)N2CCSC2c2ccc(C)cc2)cc1 (centres undefined)	-2.1	-2.0	-4.24*	1.0
CCOc1cc(/C=N/NC(=O)CSc2nncn2C)ccc1OCc1cccc(C)c1	22.3	9.7	x	x
CC(C)Oc1ccc(/C=N/NC(=O)C2CCCN2S(=O)(=O)c2ccc(Cl)cc2)cc1 (centres undefined)	-1.4	3.7	-4.72*	5.0
SMILES	Mac1 fbg inh	CD11b adhes enh	Cav32 inh	E coli WT exp
O=C1c2cnc3nc(SCc4ccc(Cl)cc4)nn3c2CC2c3ccccc3CCN12 (centres undefined)	4.9	1.0	-6.27*	-6.0
CCOc1ccc(C(=O)Nc2ccc(NC(=O)c3ccco3)c(Cl)c2)cc1Cl	-0.1	10.3	x	-3.0
CCCC(c1nnnn1CC1CCCO1)N1CCN(c2nc3ccccc3s2)CC1 (centres undefined)	x	x	-0.622	x
CC1(C)Oc2ccc(C#N)cc2[C@@H](N2CCCC2=O)[C@@H]1O	x	x	0.765	x
Cn1c(=O)n(Cc2ccc(F)cc2)c(=O)c2c1nc1n2CCCN1C1CCCCC1	-7.0	-4.7	-4.85*	-19.0
O/N=C/c1cc(Br)ccc1OCc1ccccc1F	x	x	-1.63	x
C=CCNc1ncnc2c1[nH]c1ccccc12	29.3	-8.6	1.67	77.0*
Cc1ccc(S(=O)(=O)c2cc(C#N)c(=O)[nH]c2N)cc1	x	x	1.23	-4.0
Cc1ccccc1C(=O)NC1CCN(CC(=O)Nc2nccs2)CC1	3.0	-2.8	0.404	-2.0
CC(C)(C)OC(=O)CNC(=O)c1[nH]cnc1C(=O)N[C@@H](CCCCNC(=O)OC(C)(C)C)C(=O)OC(C)(C)C	x	x	-0.997	x
Cc1ccc(N(C(=O)Cn2nnc3ccccc32)C(C(=O)NCc2ccco2)c2ccc(C)o2)cc1 (centres undefined)	1.2	1.3	-4.3*	-9.0
Cc1ccc(N2C(=O)N(CC(=O)NC(c3ccccc3)c3ccccc3)C(=O)C2C)cc1 (centres undefined)	-34.2	2.6	-10.3*	-14.0
N#Cc1nc(Cc2ccccc2)oc1N1CCC(C(N)=O)CC1	12.0	-2.0	-0.811	7.0
CCc1ccc(Cn2nnc(C(=O)NCc3ccccc3OC)c2N)cc1	1.5	6.8	-7.14*	-7.0
C[C@@H]1CC[C@H](O)/C=C/C(=O)O[C@H](C)CC[C@H](O)/C=C/C(=O)O1	x	x	0.402	x
CC(C)C[C@H](NC(=O)OC(C)(C)C)c1nnc(SCc2ccccc2)o1	-4.0	-0.6	-4.81*	-14.0
CCCOc1ccc(/C=N/NC(=O)C2CCCN2S(=O)(=O)c2ccc(Cl)cc2)cc1 (centres undefined)	-3.0	-1.0	0.816	-2.0
C/C(CCC12CC3CC(CC(C3)C1)C2)=N\NC(N)=S	-4.0	-2.1	-1.49	-2.0
COC(=O)C1=C(C)NC(C)=C(C(=O)OCCN(C)Cc2ccccc2)C1c1cccc([N+](=O)[O-])c1 (centres undefined)	x	x	-4.09*	x
COc1ccc(SC[C@H](CC(C)C)N2CCN(CCc3ccccc3)CCC2=O)cc1	x	x	-2.51	x
CCN1c2ccccc2-c2nc3ccccc3n2C1c1ccncc1 (centres undefined)	3.1	-4.0	-0.824	2.0
CCOc1ccc(N(C(C)C(=O)NCc2ccco2)S(C)(=O)=O)cc1 (centres undefined)	-7.4	-3.2	1.18	-10.0
O=C(c1nn(Cc2ccccc2)c(=O)c2ccccc12)N1CCN(c2ccccn2)CC1	-1.3	2.8	-5.61*	-4.0
CCOC(=O)c1c(N)sc(C(O)(C(F)(F)F)C(F)(F)F)c1-c1ccc(OC)cc1OC	2.4	1.2	-4.9*	6.0
NC1=NC(=O)/C(=C/c2ccccc2OS(=O)(=O)c2ccc3ccccc3c2)S1	-12.4	110.3	x	x
O=S(=O)(NCc1cc(-c2ccccc2Cl)no1)c1ccc(Cl)cc1	x	x	-7.18*	0.0
OCOCCCn1c(C2CCCN2c2nc(-c3ccc(F)cc3)cs2)nc2cc(Cl)c(N3CCCCC3)cc21 (centres undefined)	x	x	-1.75	x
O=C(CNS(=O)(=O)c1ccc(Br)cc1)N1CCN(c2ccc(F)cc2)CC1	x	x	-7.77*	x

Compound activity: PubChem BioAssay, several laboratories
